# Tests used:
# ETS1 [1] = target: T1, ETS1 (UniProt P14921); test: ETS1 binding intensity (PBM fluorescence), ETS1 alone (arbitrary fluorescence units); higher = stronger binding; conditions: ETS1 concentration 1 nM; RUNX1 concentration 0 nM
# T1 sequence: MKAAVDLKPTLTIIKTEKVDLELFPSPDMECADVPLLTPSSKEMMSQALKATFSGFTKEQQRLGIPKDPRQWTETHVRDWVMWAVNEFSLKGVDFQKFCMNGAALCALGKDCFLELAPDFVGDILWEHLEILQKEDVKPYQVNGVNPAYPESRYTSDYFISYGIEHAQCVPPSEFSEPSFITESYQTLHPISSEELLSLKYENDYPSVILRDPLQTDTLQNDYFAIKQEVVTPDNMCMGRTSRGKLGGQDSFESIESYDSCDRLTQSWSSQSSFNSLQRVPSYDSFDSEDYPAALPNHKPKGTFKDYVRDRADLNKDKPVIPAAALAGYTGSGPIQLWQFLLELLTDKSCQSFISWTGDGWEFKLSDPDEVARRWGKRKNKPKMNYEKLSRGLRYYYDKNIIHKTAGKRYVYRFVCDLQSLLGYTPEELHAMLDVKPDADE
# RUNX1 [2] = target: RUNX1 (UniProt Q01196); test: RUNX1 binding intensity (PBM fluorescence), RUNX1 alone (arbitrary fluorescence units); higher = stronger binding; conditions: RUNX1 concentration 2 nM; ETS1 concentration 0 nM
# Method: (§1)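 Cooperative gcPBM on 36-bp genomic probes with neighbouring ETS1 and RUNX1 sites. Recombinant human RUNX1 (2 nM) was incubated alone or with ETS1 (25 nM) and detected with anti-RUNX1 antibody plus Alexa488 secondary. Values are medians over 4 replicate spots; the RUNX1+ETS1 data were normalised to the RUNX1-only data. The probes sit in constant array flanks that are not printed.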
# ETS1 [3] = target: T1, ETS1; test: ETS1 binding intensity (PBM fluorescence) in presence of RUNX1, normalised to ETS1-only experiment (arbitrary fluorescence units); higher = stronger binding; conditions: ETS1 concentration 1 nM; RUNX1 concentration 25 nM
# RUNX1 [4] = target: RUNX1 (UniProt Q01196); test: RUNX1 binding intensity (PBM fluorescence) in presence of ETS1, normalised to RUNX1-only experiment (arbitrary fluorescence units); higher = stronger binding; conditions: RUNX1 concentration 2 nM; ETS1 concentration 25 nM
# Method: as §1
# 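Throughout, for RUNX1 binding intensity (PBM fluorescence) in presence of ETS1, normalised to RUNX1-only experiment: Full-length recombinant human ETS1 or RUNX1 bound to double-stranded 36-bp genomic probes on microarrays, detected by protein-specific primary antibody and Alexa488 secondary, spot fluorescence as median of four replicate spots.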
# 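Throughout, for RUNX1 binding intensity (PBM fluorescence), RUNX1 alone: Full-length recombinant human RUNX1 bound to double-stranded 36-bp genomic probes on a high-density microarray, scored as Alexa488 fluorescence per spot via anti-RUNX1 antibody, median of four replicate spots.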
# Sequence of RUNX1 (Q01196 whole entry): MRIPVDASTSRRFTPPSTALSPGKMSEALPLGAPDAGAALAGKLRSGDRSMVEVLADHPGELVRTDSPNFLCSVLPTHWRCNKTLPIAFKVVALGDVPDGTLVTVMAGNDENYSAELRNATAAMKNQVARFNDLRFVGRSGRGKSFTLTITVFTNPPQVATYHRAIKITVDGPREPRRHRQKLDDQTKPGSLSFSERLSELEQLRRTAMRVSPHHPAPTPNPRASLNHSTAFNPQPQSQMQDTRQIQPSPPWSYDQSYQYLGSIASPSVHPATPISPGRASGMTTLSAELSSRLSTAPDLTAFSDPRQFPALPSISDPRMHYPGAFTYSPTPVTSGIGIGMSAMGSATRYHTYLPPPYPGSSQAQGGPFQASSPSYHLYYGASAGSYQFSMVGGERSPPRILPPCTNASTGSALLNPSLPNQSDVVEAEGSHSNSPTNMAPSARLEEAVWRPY
Sequence,ETS1 binding intensity (ETS1 [1]),RUNX1 binding intensity (RUNX1 [2]),ETS1 binding intensity (ETS1 [3]),RUNX1 binding intensity (RUNX1 [4])
AGAAGCTTCTACAGGAAACCACTAATGGAGACAGAG,1440,782,1970,958
GGCTGTGCTTCAGGATGTGGTAATGCTTGGGAGGCG,990,780,4180,1360
GTTCCTTTGAAAGCAGGATGTGGTTTGCCCCAGCTT,5390,881,29200,3730
ACACAGAGAGTGAGAGGAAGTGGTTTAGAGATGAGA,2440,769,3210,1050
CACCCGAACGGAAACACCTGCGGCTGAGGGGAGGGG,959,989,1110,938
AGGGCTGAAACAGGATGTGGTGAGTGAGGTAGGGTG,6020,816,16600,3160
AACAGCTTCCGGCACGGGGGCTGTGGTTGTGTTGGA,670,790,1130,1530
TGGGGCTCTTCCTGCTTATGTGACCACAGCACCTTG,402,936,679,1760
TAAGCAGGGAATAGAGGAAGTGGTTTTGTCTCAGGC,3270,779,7880,1780
GTTTGAAGGGAAGTGGGTGTTGACCTGCGGGCAACT,483,806,948,969
CCGGCAGGAAGTTAGCATGGGCGGACCACACGGGGG,1400,1470,1530,1590
AGTGGAGTAGGAACCGGAAAACCACAATAAGTCCCA,2170,1470,12400,3630
CAGGGCACCTCCTACTTCCCCCCGCAGATAACTACC,875,999,1010,906
GACTCCCTCAGCGGATGCGGGTGCTGCTGCTGCTGC,1290,743,1400,1250
CTGCTGGCGTTCCCGGATGTGCGGTGGCGGTGCTAC,4900,753,9340,1570
GGAGGAAGAGGAGGATGTGGTGAGCCGCTCCCCGCC,923,782,1870,1260
GGCTTTCCGTTCAAGGATCTTTTTGCGGTCTTTGTC,445,1610,777,3270
AGACGGTAGGCCAGGAAACCGCAGGCCCCTGCCGGG,925,6110,3730,10600
AAGTTCTTCCGGGTCTGCAGTCTGTGGTGTGTTTGC,478,810,422,1710
TCATATCCGGCAGGAATGGGTTTTGTGGCTTTGTGC,752,1670,1400,3620
GATGCTCTAACAGGAAGTGGGTTAAGGAGCTGCACT,12200,673,14100,2390

Sequence,ETS1 binding intensity (ETS1 [1]),RUNX1 binding intensity (RUNX1 [2]),ETS1 binding intensity (ETS1 [3]),RUNX1 binding intensity (RUNX1 [4])
TCACATCCTGTAATGGTTTGCGCATACCACAGTTCT,455,825,684,1740
TCGCCCGCCGCTTCCTGTCGCGGCGCCGCAGAGGCC,1740,821,1890,3000
CACCCGCCCCCCGGAAGTGCCGGTGGTTGGGCTCCG,5120,703,7610,1540
GCGGCTGAGAACACAGGATGTGGCTTTTGGCAGATG,6080,674,12800,1680
CGGAGGCGGCCGGAAGTAGCGCTGCGGTTGGCAGCT,16800,937,64100,6060
CAGGCAGGATGTTGACTCAGCTGCCAAGTGGTTTTG,1340,719,1760,1020
TCCCGGCGTTCTTCCGCTGGCTCAGCCGCAAGTACC,573,818,822,1170
CTGAGCAAAAGGAGGAAGCTGTGGTCTGTGTACCCA,606,810,1800,945
TGAGGAGAGCGAGGAAGTGGTTTTCTCTTCGCACAG,691,746,1080,948
CTACAGGAAGTTCGAACTGGGCGGAGCCCACCGCAG,1320,658,1950,1120
CTCACTTCCCCGGCAGCTCCCTCGCCCCGACCGCAG,406,1910,479,2740
CTGCGAGCTCAGAACGGAAACCACAGCAACTACCGT,2170,1070,4260,1550
GCTTCTTCCGGCCGGGCCGAGAGGTGGTTACATTCG,683,792,700,1940
ACACTGGCCGGAAGGGGCGGGACCGCGAGTTAAGAG,1280,791,2380,1320
GGGCTCGGGGAGGAAGCGGTGGTTTCTCTTTGAAGC,696,729,907,970
ACAGGAAATGACTTAGGGAAAGTCCCAACCGCAATC,2800,1230,15700,1530
CCAGCTACACAGGATGCTGCGGTGGGCGGAATGCTC,2160,801,9170,1970
GAGGCGTTTCCGCCTCCTTTTCGCGGTTGCCTTCTC,639,1060,761,2790
AACGACAAACCGGAAGTATGGTTTGCCGCCTGAAGC,17000,754,19500,1620
TACAACTTGCAACGGAAACCACTTCAGGTTCATTAC,1320,847,1280,866
ATTTAGGAGGAAGTTTCCAGTACCACAACCTCACAG,430,868,709,788

Sequence,ETS1 binding intensity (ETS1 [1]),RUNX1 binding intensity (RUNX1 [2]),ETS1 binding intensity (ETS1 [3]),RUNX1 binding intensity (RUNX1 [4])
GAGATACACAGCGACATCCGCCCGCAAGAGCATGGT,823,733,1090,1280
TACTAGTTTGGGGCATCCTGTGGTATAGGGGAAGCA,4100,797,4560,1080
TTCTCATCCGGCCGGCTTGCTTTCCCCTGCGGTCGT,394,962,641,1650
TGCAAGAGGAAGCTGGGGTTTGTGGTTCATGTTTTG,528,874,1000,1390
CCACGGCTGGCTTCCTGTGTGGTTGGCACGCCTTAC,951,772,1210,1620
GCCATGGCCACTTCCTGCTTGTAACCACAGCCCAGA,4430,1210,13200,5520
TGTCATCCCGGAAACTGATAACAAGACCGCGAGTCA,1910,807,2530,1450
AGTTGTGTTTTAGGATGTGGTCAAAGCCCAACAGAG,581,910,2150,1090
TGGAGAGCACAGGAAGTGGCCCACAGCCCAGGCCAA,5790,766,6890,1280
GGAGGGGCTGGCCGGAAGTGAACCGCAGAGCACGCT,11600,1070,33500,2980
CCCTGGGGCCCCACTTCCTTGCCCACAAGAAAGGAC,395,1020,446,1360
TGAGCTCAGGCCGGAAGCGGTGGATGATGGCACACA,9910,716,8670,1560
TCAATAAGACAGGATGTTCTCCAACCGCATTAAGCT,3270,854,22100,2910
TGGGTACTTCCTGTGACAAATCGAGTTGACCACATG,1190,678,2230,1720
CCCACTTCCTGTCTGCTTCCCTCCACCGCTCAGACC,2890,1890,2650,4290
TGCAATTGGCAGACAGGAAACCGCGGCGTTTTCTGG,5340,764,13500,1440
CTAAGCAGAGGCCGGAAGCGGTGGTTTTTAGCGGCT,10200,677,20400,2090
AAGAGGAAATAAATACCAGAGTGAACCCACAAACCT,441,892,943,903
GAGAACTTCCGGTGCGCTCCCCGGGACTGCGGTCCC,3420,729,4920,2780
ATCTTCAGGAAGCGGTATCAACCTGAAAACCACCAC,561,772,870,1250
ATGGCGAAGCAGGATGCCCTCAACCCACATACGGCA,638,1010,927,1000

Sequence,ETS1 binding intensity (ETS1 [1]),RUNX1 binding intensity (RUNX1 [2]),ETS1 binding intensity (ETS1 [3]),RUNX1 binding intensity (RUNX1 [4])
AGCCACATCCTCCCTTAGGTCTGACCGCAGCTTAAC,381,4190,2170,5430
GGACGCCGCCGGAAGCGCGACCCGCACTCCCGGTAG,3650,794,3500,1260
TCTTCTTCCTCCCCCACCCCAAAAGCCACAGGTGAC,492,1290,441,1410
ACCTGTGTTCTGGCAGGATGTGGTTGACCTCAGCAG,4140,755,18700,2700
CTCGCGATTCCTCTTCCGCTGCGGTCTCCTTAACAC,634,1290,841,2170
GTGGGTTTAGGATATGGGTGTGGTTTCTAATTGTCT,428,885,653,1020
GAGAAAAGAGACTGAGGATGTGGTTTGGGGTGTGGG,661,844,6260,1050
TCACCTCATCACAGGAAACCGCGAGCACCTCCTCCT,2180,1610,5440,1770
AGGCAAACAGGATGTTCCTCTCCCACATGCAGACTT,4200,806,3770,1300
CCCAGCCGAGGGAGGAAGCCTGCGGTCACTGCCATC,402,1640,2740,3190
TTCAGAAAAAAAGGAAGTGGTAAATTCTTGCTGATT,1890,775,3620,1500
TGTTTTCGCTCTTCCTGGCCTTGCGGGCAGCCAGGA,390,1060,783,1510
CTAACCCTTCTCTTCCTGCAAAAACCACAACAAAGG,640,2250,1720,3580
GAGCTGCTCCGGAAGGGTGGTGTGTGGTCAACCTTG,759,876,1520,1050
AGAGGCAGCTTCCGGAGACTGCTCTGTGGCCAGTTT,794,711,1070,1310
CCATTCTTCCGGTGGAGATGGCTGCGGCCGTGGCGG,568,714,588,2240
GGCGGTGACCGGAAGAGCTGAGTCACCGCAGGCGAC,4020,813,11300,1600
TGGTTTCCGGGCTGGGGTTAGAATAGGCCACAAGGT,494,787,536,1740
